# Neddyl block: cullin neddylation inhibition. P61081+Q13564. TR-FRET cullin neddylation, biochemical. calls only at 25 µM. 360,000 compounds, 0.58% hits. AID 651699; in the data active = inhibition above about 36%
# KLK7 zymogen act: activators of human kallikrein-7 zymogen; purified proKLK7, EDANS-DABCYL substrate fluorescence; 100% is mature enzyme control, 0% vehicle; activation, % at 7 µM; 370,000 compounds, 0.9% hits; AID 652039;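 active = activation above the mean of all tested compounds plus 3 SD, computed per campaign excluding outliers beyond control limits, cut at about 13% in these data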
# FAS-TE inh: blocks the thioesterase domain of human fatty acid synthase; inhibition, % at 15 µM; 360,000 compounds, 0.67% hits; recombinant FAS-TE, OMFH fluorogenic substrate, fluorescence endpoint;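 active = compounds whose normalised, plate-corrected inhibition of enzyme fluorescence in the single-dose primary screen is 50% or more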;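 note: 0% = DMSO with enzyme and 100% = substrate without enzyme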
# PfG6PD inh: PfG6PD (Plasmodium falciparum) enzyme inhibition | PfGluPho enzyme, NADPH resazurin-diaphorase fluorescence | inhibition, % at 20 µM | 350,000 compounds, 0.78% hits;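 active = inhibition reaching at least a set limit at 20 µM in the primary screen, cut at about 59% in these data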;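 note: 0% = DMSO wells with substrate and 100% = DMSO wells lacking glucose-6-phosphate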
# PfGluPho conf: confirmation of Plasmodium falciparum G6PD inhibitors; recombinant PfGluPho, NADPH-diaphorase-resazurin fluorescence; AID 504753; 2,400 compounds, 34% hits; inhibition, % at 20 µM; shares compounds with PfG6PD inh;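 active = inhibition of at least 50% at 20 µM in any single replicate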;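 note: 0% = DMSO with substrate and 100% = DMSO lacking glucose-6-phosphate substrate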
# Diaphorase 10uM: diaphorase inhibition or oxidation at 10 uM NADPH | diaphorase-coupled resazurin reduction, fluorescence, NADPH 10 uM | inhibition, % at 20 µM | 820 compounds, 39% hits | AID 504862 | shares compounds with PfG6PD inh;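 active = average inhibition reaching 50% or more with the compound at 20 µM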;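 note: resorufin red fluorescence formed as diaphorase reduces resazurin using NADPH; 0% = DMSO with enzyme and 100% = DMSO without enzyme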
# Diaphorase 30uM: inhibits diaphorase or oxidizes, flagging false PfG6PD hits; inhibition, % at 20 µM; 820 compounds, 29% hits; shares compounds with PfG6PD inh; Diaphorase/resazurin coupled assay, resorufin fluorescence, 30 uM NADPH; AID 504863;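 active = inhibition averaging 50% or more, tested at 20 µM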;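 note: 0% = DMSO with enzyme and 100% = DMSO wells lacking diaphorase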
# The depositor's hits bear a star; i = inactive; nt = not tested or not shown. Shown are actives, neighbours in structure and some others; about 2.7% of the full set was active somewhere.
SMILES,Neddyl block,KLK7 zymogen act,FAS-TE inh,PfG6PD inh,PfGluPho conf,others
COc1cc(OC)cc(C(=O)c2c(C)c(C#N)c3ccccn23)c1,i,-1.2,27.0,9.0,nt,
O=C(CSc1ccc(Cl)cc1)N/N=C/c1ccc([N+](=O)[O-])o1,i,0.2,11.8,110.3*,81.9*,Diaphorase 10uM=81.3*;Diaphorase 30uM=66.3*
COc1cc(C(=O)Nc2cccc(S(=O)(=O)N3CCCC3)c2)cc(OC)c1C,i,0.2,18.2,60.3*,-8.3,
CCCc1ccc(C2C3=C(CC(C)(C)CC3=O)NC3=C2C(=O)c2ccccc23)cc1 (stereo not given),i,0.3,30.3,16.9,nt,
O=C(Nc1ccncc1)c1cc2ccccc2cc1O,i,-0.5,-7.9,68.0*,43.1,
O=c1c2ccccc2sc2ccc(C#CC3(O)CCCCC3)cc12,i,-2.4,22.9,45.8,nt,
C#CCN1CC(COCCCC)Oc2cccc(Oc3ccc(C(C)(C)C)c(C)c3)c2S1(=O)=O (stereo not given),nt,0.1,nt,nt,nt,
CC(=O)OC12CCCN(C1)/C(=C/c1ccc(Cl)cc1)C2 (stereo not given),nt,0.1,nt,nt,nt,
C[C@H](CO)N1C[C@H](C)[C@@H](CN(C)C(=O)Nc2ccc(C(F)(F)F)cc2)Oc2c(NC(=O)NC3CCCCC3)cccc2C1=O,i,0.6,47.0,26.5,nt,
COn1c(-c2ccc(Cl)cc2)nc2ccc(Cl)cc21,i,-0.2,22.8,65.6*,7.7,
Cc1c[nH]c2cccc(-c3cccc4ccccc34)c12,nt,0.0,nt,nt,nt,
O=C(OCC(=O)N1CCCc2ccccc21)c1cc(Cl)ccc1O,i,0.9,-0.4,4.3,nt,
COc1ccc(-c2csc(NC(=O)COC(=O)c3ccco3)n2)cc1,i,0.2,-1.5,59.9*,15.9,
Cc1ccc([C@@H]2CC=C(C(=O)O)[C@H](c3ccc(C(C)(C)C)cc3)N2S(=O)(=O)c2ccc(C)cc2)cc1,i,0.2,18.9,-28.3,nt,
CC(=O)OCc1ccc(C2=CC(=O)CC(C)(C)C2=O)cc1,i,0.2,-4.5,-10.9,nt,
O=C1C=CC(=Nc2ccc3c(c2)Cc2cc(F)ccc2-3)O1,i,-0.9,4.6,60.9*,4.3,
Cc1cc(C(=O)CSc2nnc(-c3ccco3)o2)c(C)n1Cc1ccco1,i,0.4,5.1,17.9,nt,
COC(=O)CCC(=O)OC1(C)C(=O)C=C2C=C(C3CC3)N(CCCOC(C)C)C=C2C1=O (stereo not given),i,nt,-11.8,68.2*,23.5,
O=c1[nH]c(NNC(=S)NC2CCCCC2)nc2c1C1(CCCC1)Cc1ccccc1-2,i,0.6,-11.7,-0.2,nt,
CCCC[C@H]1C2CC(OC(=O)Nc3ccccc3)C(C2)[C@H]2CCCCN21 (stereo not given in full),nt,-0.3,nt,nt,nt,
O=C(Nc1cc(C(F)(F)F)ccc1N1CCOCC1)C1Cc2ccccc2CN1C(=O)c1ccco1 (stereo not given),i,0.2,27.4,81.2*,22.6,
O=c1ccsn1Cc1ccccc1,i,0.7,-3.5,94.4*,74.9*,Diaphorase 10uM=-4.3;Diaphorase 30uM=-5.0
CS(=O)(=O)c1cccc(C(=O)Nc2cccc(S(=O)(=O)N3CCCC3)c2)c1,i,0.4,1.5,14.2,nt,
N=C1/C(=C/c2cccn2CCOc2ccccc2)C(=O)N=C2SC=C(c3ccccc3)N12,i,-10.4,41.2,64.7*,8.6,
COc1ccc(Cn2nnnc2CN(Cc2cc3cccc(C)c3[nH]c2=O)C2CCCC2)cc1,i,-0.6,1.4,0.6,nt,
SMILES,Neddyl block,KLK7 zymogen act,FAS-TE inh,PfG6PD inh,PfGluPho conf,others
CCNC(=O)C1(C)CCCN(Cc2ccc(Oc3ccccc3)cc2)C1 (stereo not given),i,-0.2,-5.9,nt,nt,
C=CC(=O)N1C/C(=C/c2ccccc2)C(=O)/C(=C\c2ccccc2)C1,i,-0.6,2.1,32.5,nt,
Cc1cc(C)c2sc(NC(=O)C3=COCCO3)nc2c1,i,-0.2,1.3,75.5*,47.4*,Diaphorase 10uM=30.2;Diaphorase 30uM=20.7
Cc1ccc(-c2csc(NC(=O)/C=C/c3ccco3)c2C(=O)O)cc1,i,-0.3,1.2,92.5*,57.5*,Diaphorase 10uM=57.9*;Diaphorase 30uM=59.2*
Cc1onc(-c2ccccc2)c1C(=O)Nc1nnc(COc2ccc(Cl)cc2)s1,i,nt,14.3,77.9*,48.7,
C=CCc1c(C)[nH]c(=S)c(C#N)c1C,i,0.2,6.2,72.5*,56.2*,Diaphorase 10uM=-13.2;Diaphorase 30uM=-21.1
Cc1ccc(S(=O)(=O)N(C)/C(=N/S(=O)(=O)c2ccccc2)c2ccccc2)cc1,i,-0.5,11.3,82.3*,45.9,
Cn1cnnc1Sc1cc(N2CCN(S(=O)(=O)c3ccc(Cl)c(Cl)c3)CC2)ccc1[N+](=O)[O-],i,0.8,18.3,13.3,nt,
